# From PubChem BioAssay (EPA / NIEHS)
# Inconclusive results are not listed. Active and inactive are the calls of the source. How the source made its calls, unless noted: active means hit-call score of the fitted dose curve at least 0.9, where 1 is the maximum; inconclusive means response in the unintended direction; inactive means score below 0.9.
# Experiments:
# [1] = read-out: alkyl and aryl transferase (GSTA2), GSTA2 (gene 2939); experiment: CLD_GSTA2_6hr: CellzDirect (CLD) Gene Expression Assay for alkyl and aryl transferase (GSTA2) at 6 hours (AID 2283666)
# In short: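 Primary human hepatocytes from two donor preparations were dosed daily with fresh compound at multiple concentrations, 0.2% DMSO vehicle. GSTA2 mRNA was measured at 6 hours by qNPA chemiluminescence; induction fitted relative to DMSO, with cytotoxicity flagged morphologically.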
# [2] = Tanguay_ZF_120hpf_TR_legacy: (Legacy) Oregon State University Tanguay Lab 120 Hour Post-fertilization zebrafish Assay for Touch Response (AID 2283667)
# In short: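 Tropical 5D wild-type zebrafish embryos statically exposed to 120 hpf at 28°C, sealed and dark-covered, 0.64% DMSO final; touch response scored as present/absent by brightfield microscopy at 120 hpf. Trimethyltin chloride 5 uM positive control; dead embryos not scored.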
# [3] = read-out: sulfotransferase (SULT2A), SULT2A1 (gene 6822); experiment: CLD_SULT2A_6hr: CellzDirect (CLD) Gene Expression Assay for sulfotransferase (SULT2A) at 6 hours (AID 2283669);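 further: hits raise transcript level above the DMSO vehicle baseline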
# In short: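 Primary human hepatocytes from two donor preparations were dosed daily with chemicals or 0.2% DMSO and harvested at 6 h. Transcript induction read by qNPA chemiluminescence, fitted for gain of signal relative to DMSO; morphology-based cytotoxicity annotated.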
# [4] = read-out: glucuronosyltransferase (UGT1A1), UGT1A1 (gene 54658); experiment: CLD_UGT1A1_6hr: CellzDirect (CLD) Gene Expression Assay for glucuronosyltransferase (UGT1A1) at 6 hours (AID 2283672)
# In short: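 Primary human hepatocytes from two donor preparations, dosed with fresh solutions in 0.2% DMSO, harvested at 6 h. UGT1A1 mRNA measured by qNPA chemiluminescence; induction fitted upward versus DMSO.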
# [5] = read-out: xenobiotic metabolism (CYP1A1), CYP1A1 (gene 1543); experiment: CLD_CYP1A1_24hr: CellzDirect (CLD) Gene Expression Assay for xenobiotic metabolism (CYP1A1) at 24 hours (AID 2283673);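 further: CYP1A1 mRNA level by quantitative nuclease protection with chemiluminescence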
# In short: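 Primary human hepatocytes dosed daily with fresh solutions in 0.2% DMSO vehicle. mRNA measured at 24 h by quantitative nuclease protection assay with chemiluminescence; gain-of-signal fit versus DMSO, with morphology-based cytotoxicity flags.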
# [6] = CLD_ACTIN_6hr: CellzDirect (CLD) Gene Expression Assay for Baseline Control (Actin) at 6 hours (AID 2283676);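 further: active means increased actin mRNA relative to DMSO vehicle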
# In short: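 Primary human hepatocytes dosed with fresh chemical solutions (vehicle 0.2% DMSO), harvested at 6 h. Actin mRNA quantified by quantitative nuclease protection assay with chemiluminescent read-out, as background control relative to DMSO.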
# [7] = read-out: Cytochrome P450 2B6 (Homo sapiens) (UniProt P20813); experiment: CLD_CYP2B6_6hr: CellzDirect (CLD) Gene Expression Assay for xenobiotic metabolism (CYP2B6) at 6 hours (AID 2283677);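 further: actives raise CYP2B6 transcript above DMSO baseline so AC50 marks an inducer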
# In short: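 Primary human hepatocytes dosed with chemicals at multiple concentrations, vehicle 0.2% DMSO; CYP2B6 mRNA induction measured 6 h after dosing by quantitative nuclease protection assay with chemiluminescence, gain of signal fitted relative to DMSO.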
# [8] = read-out: Cytochrome P450 2C19 (Homo sapiens) (UniProt P33261); experiment: CLD_CYP2C19_6hr: CellzDirect (CLD) Gene Expression Assay for xenobiotic metabolism (CYP2C19) at 6 hours (AID 2283678)
# In short: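 Primary human hepatocytes from two donor preparations were dosed daily, with 0.2% DMSO as vehicle, and harvested 6 h after dosing. CYP2C19 mRNA induction was measured by qNPA chemiluminescence and fitted as gain of signal against DMSO.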
# [9] = CCTE_Padilla_ZF_144hpf_TERATOSCORE: (Legacy) CCTE's 144 Hour Post-fertilization zebrafish Assay Teratoscore, Padilla Lab (AID 2283679; active means hit-call score of the fitted dose curve at least 0.9, where 1 is the maximum; inactive means score below 0.9;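 on AC50: zebrafish embryos with chorions exposed by immersion from 6-8 hpf to 5 dpf with daily renewal; teratogenicity score from eye scoring of death hatching and malformations at 144 hpf; higher score means more developmental defects relative to DMSO baseline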)
# In short: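 Larvae scored by eye at 144 hpf for death, hatching and malformations after a day in clean Hanks'. Before that, daily-renewed exposure at 80 uM (0.4% DMSO, 26C) from roughly 6-8 hpf through 5 dpf, 4 embryos per chemical.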
# [10] = read-out: Cytochrome P450 3A4 (Homo sapiens) (UniProt P08684); experiment: CLD_CYP3A4_6hr: CellzDirect (CLD) Gene Expression Assay for xenobiotic metabolism (CYP3A4) at 6 hours (AID 2283680)
# In short: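 Primary human hepatocytes (two donor preparations) dosed; CYP3A4 mRNA harvested at 6 h and quantified by qNPA chemiluminescence. Gain of signal fitted against 0.2% DMSO vehicle; cytotoxicity flagged by phase-contrast morphology.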
# [11] = read-out: Glyceraldehyde-3-phosphate dehydrogenase (Homo sapiens) (UniProt P04406); experiment: CLD_GAPDH_6hr: CellzDirect (CLD) Gene Expression Assay for Baseline Control (Glyceraldehyde 3-phosphate dehydrogenase) at 6 hours (AID 2283681);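 further: active means increased signal relative to DMSO vehicle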
# In short: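 Primary human hepatocytes from two donor preparations, dosed at multiple concentrations with 0.2% DMSO vehicle; GAPDH mRNA measured 6 h after dosing by chemiluminescent quantitative nuclease protection assay (qNPA) on denatured lysates. Serves as background control; cytotoxicity annotated by morphology.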
# [12] = read-out: HMG-CoA synthase (HMGCS2), HMGCS2 (gene 3158); experiment: CLD_HMGCS2_6hr: CellzDirect (CLD) Gene Expression Assay for HMG-CoA synthase (HMGCS2) at 6 hours (AID 2283682);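 further: actives raise HMGCS2 transcript above the 0.2% DMSO vehicle baseline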
# In short: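 Primary human hepatocytes dosed daily with fresh chemical, 0.2% DMSO vehicle; HMGCS2 mRNA measured at 6 h by qNPA chemiluminescence. Gain of signal fitted against DMSO; cytotoxicity flagged from phase-contrast morphology.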
# [13] = read-out: xenobiotic metabolism (CYP1A2), CYP1A2 (gene 1544); experiment: CLD_CYP1A2_24hr: CellzDirect (CLD) Gene Expression Assay for xenobiotic metabolism (CYP1A2) at 24 hours (AID 2283683)
# In short: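 Primary human hepatocytes from two donor preparations dosed daily with multiple concentrations of chemical, 0.2% DMSO vehicle. CYP1A2 mRNA at 24 h quantified by qNPA chemiluminescence; gain of signal analyzed relative to DMSO. Cytotoxicity flagged by phase-contrast morphology.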
# [14] = CCTE_Simmons_CellTiterGLO_HEK293T: Viability Assessment in CCTE's Assays for Thyroperoxidase (TPO) Inhibition, Simmons Lab (AID 2283665);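 on AC50: cells exposed to compound for 24 h before readout; actives reduce ATP signal below DMSO vehicle meaning cytotoxicity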
# In short: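 HEK293T, 10 000 cells/well, DMEM + 1% FBS; 8-pt titration 5 nM–87.5 uM [final], 0.5% DMSO; 24 hr, 37C, 5% CO2; CellTiter-Glo luminescence; n=3 biological replicates.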
# [15] = read-out: Cytochrome P450 (CYP24A1_1), CYP24A1 (gene 1591); experiment: LTEA_HepaRG_CYP24A1_1: Life Technologies and Expression Analysis (LTEA) Assay for Cytochrome P450 (CYP24A1_1) using HepaRG (AID 2283671; active means hit-call score of the fitted dose curve at least 0.9, where 1 is the maximum; inactive means score below 0.9); details: mRNA level, 48 h; actives raise or lower the signal
# In short: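 Differentiated human HepaRG cells in serum-free induction medium, exposed 48 h in duplicate to eight half-log concentrations from 100 uM top, 0.5% DMSO. Transcript measured by TaqMan qRT-PCR, normalised to ACTB, GAPDH, POLR2A; bidirectional fitting versus DMSO.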
# [16] = read-out: xenobiotic metabolism (CYP2C9), CYP2C9 (gene 1559); experiment: CLD_CYP2C9_6hr: CellzDirect (CLD) Gene Expression Assay for xenobiotic metabolism (CYP2C9) at 6 hours (AID 2283664)
# In short: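 Primary human hepatocytes dosed daily with test chemicals at multiple concentrations; harvested at 6 h. CYP2C9 mRNA induction measured by qNPA chemiluminescence. Gain of signal fitted against 0.2% DMSO vehicle; cytotoxicity annotated from phase-contrast morphology.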
# [17] = CLD_ACTIN_24hr: CellzDirect (CLD) Gene Expression Assay for Baseline Control (Actin) at 24 hours (AID 2283670)
# In short: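 Primary human hepatocytes dosed over multiple concentrations with 0.2% DMSO vehicle; actin mRNA measured at 24 h by qNPA chemiluminescence. Background control endpoint, fitted as gain of signal versus DMSO.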
# Sequence of Cytochrome P450 3A4 (Homo sapiens) (P08684 whole entry, looked up): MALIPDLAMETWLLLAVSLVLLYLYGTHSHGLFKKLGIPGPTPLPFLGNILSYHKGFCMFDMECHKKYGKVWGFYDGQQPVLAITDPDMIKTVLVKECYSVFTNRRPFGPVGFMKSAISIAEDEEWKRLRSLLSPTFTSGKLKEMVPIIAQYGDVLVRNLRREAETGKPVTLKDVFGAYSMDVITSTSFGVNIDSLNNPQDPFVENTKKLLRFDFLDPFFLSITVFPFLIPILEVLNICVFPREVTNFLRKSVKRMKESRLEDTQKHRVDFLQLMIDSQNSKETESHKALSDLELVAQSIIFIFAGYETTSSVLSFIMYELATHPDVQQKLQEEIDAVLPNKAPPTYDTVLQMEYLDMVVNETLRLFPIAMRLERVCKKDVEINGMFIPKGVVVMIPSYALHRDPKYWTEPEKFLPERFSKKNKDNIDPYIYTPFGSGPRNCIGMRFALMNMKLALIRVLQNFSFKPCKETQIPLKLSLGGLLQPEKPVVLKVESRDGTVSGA
# Sequence of Glyceraldehyde-3-phosphate dehydrogenase (Homo sapiens) (P04406 whole entry, looked up): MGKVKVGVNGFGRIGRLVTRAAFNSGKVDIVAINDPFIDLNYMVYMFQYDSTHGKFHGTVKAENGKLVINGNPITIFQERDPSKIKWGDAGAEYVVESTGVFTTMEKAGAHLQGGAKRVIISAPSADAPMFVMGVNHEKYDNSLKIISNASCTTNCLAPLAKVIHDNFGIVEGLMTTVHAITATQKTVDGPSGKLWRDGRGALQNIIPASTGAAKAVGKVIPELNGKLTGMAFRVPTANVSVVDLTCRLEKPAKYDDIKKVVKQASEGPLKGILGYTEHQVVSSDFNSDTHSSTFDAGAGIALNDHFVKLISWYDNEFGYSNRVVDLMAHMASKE
# Sequence of Cytochrome P450 2C19 (Homo sapiens) (P33261 whole entry, looked up): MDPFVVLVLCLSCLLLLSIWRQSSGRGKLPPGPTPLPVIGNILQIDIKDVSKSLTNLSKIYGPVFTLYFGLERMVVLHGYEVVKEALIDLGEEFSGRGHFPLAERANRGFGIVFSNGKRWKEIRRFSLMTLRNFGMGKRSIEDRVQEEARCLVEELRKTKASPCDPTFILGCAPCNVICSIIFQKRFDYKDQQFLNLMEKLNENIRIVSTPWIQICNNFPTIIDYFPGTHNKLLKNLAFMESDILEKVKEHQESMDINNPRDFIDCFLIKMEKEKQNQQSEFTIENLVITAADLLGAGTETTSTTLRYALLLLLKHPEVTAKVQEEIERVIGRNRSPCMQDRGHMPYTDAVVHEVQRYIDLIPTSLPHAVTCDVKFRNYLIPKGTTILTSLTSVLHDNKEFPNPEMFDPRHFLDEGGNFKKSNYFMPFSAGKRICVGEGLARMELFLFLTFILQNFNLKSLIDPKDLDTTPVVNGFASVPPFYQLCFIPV
compound,measurement,setting,value
CCNc1nc(NC(C)C)nc(SC)n1,outcome,[1],inactive
same,outcome,[2],inactive
same,outcome,[3],inactive
same,outcome,[4],inactive
same,AC50,[5],3.97 µM (active)
same,outcome,[6],inactive
same,AC50,[7],1 µM (active)
same,outcome,[8],inactive
same,AC50,[9],149 µM (active)
same,AC50,[10],1.79 µM (active)
same,outcome,[11],inactive
same,outcome,[12],inactive
same,AC50,[13],1.29 µM (active)
CC(C)(c1ccccc1)c1ccc(O)cc1,AC50,[14],12.2 µM (active)
same,outcome,[2],inactive
same,AC50,[9],4.83 µM (active)
O=C(O)C(F)(F)C(F)(F)C(F)(F)C(F)(F)C(F)(F)C(F)(F)C(F)(F)C(F)(F)C(F)(F)F,AC50,[14],38.3 µM (active)
same,outcome,[2],inactive
same,outcome,[15],inactive
same,AC50,[9],60.2 µM (active)
O=C(NC(=O)c1c(F)cccc1F)Nc1cc(Cl)c(OC(F)(F)C(F)F)c(Cl)c1,outcome,[14],inactive
same,outcome,[2],inactive
Cc1ccc(O)c(C)c1,outcome,[14],inactive
same,outcome,[2],inactive
Nn1cnnc1,outcome,[2],inactive
CCOCCOC(C)=O,outcome,[2],inactive
CCCCCCCCCC[N+](C)(C)CCCCCCCCCC,AC50,[14],3.92 µM (active)
same,outcome,[2],inactive
same,AC50,[9],4.53 µM (active)
CN(C)c1nc(=O)n(C2CCCCC2)c(=O)n1C,outcome,[16],inactive
same,outcome,[1],inactive
same,outcome,[3],inactive
same,outcome,[17],inactive
same,outcome,[4],inactive
same,outcome,[6],inactive
same,outcome,[7],inactive
same,outcome,[9],inactive
same,outcome,[10],inactive
same,outcome,[11],inactive
same,outcome,[12],inactive
same,outcome,[13],inactive
CC(C)C(=O)OCC(C)(C)C(OC(=O)C(C)C)C(C)C (configuration not stated),outcome,[2],inactive
CCC(C)c1cc([N+](=O)[O-])cc([N+](=O)[O-])c1O (configuration not stated),outcome,[2],inactive
same,AC50,[9],0.167 µM (active)
CC(C)(O)C(=O)Nc1ccc([N+](=O)[O-])c(C(F)(F)F)c1,outcome,[2],inactive
same,AC50,[9],31.4 µM (active)
CC#Cc1cc(C)nc(Nc2ccccc2)n1,AC50,[9],33.4 µM (active)
